The record followed here is PubChem BioAssay (Tox21).

Records with an inconclusive call do not appear. More than one record can exist for a structure, and the calls need not agree. The source made the active and inactive calls. Unless noted, the call rests on the fitted dose curve; in most records, active means well fitted curve in the direction sought with a large enough effect in the repeat runs; inconclusive means weak or mixed curves; inactive means no such curve, though single readings can be large; an effect the other way counts as inactive or inconclusive.

In assay [1] the target is Estrogen receptor beta (Homo sapiens) (UniProt Q92731). Nature of the assay: qHTS assay to identify small molecule agonists of the estrogen receptor beta (ER-beta) signaling pathway (AID 1259377; active means well fitted activation curve with a large enough effect in the signal ratio in the repeat runs, not every such curve was filed as active; the % refers to the signal ratio). In short, it runs like this: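 Reporter cells (HEK293T, ER-beta-UAS-bla) receive compounds or DMSO after a 6 hr pre-incubation. They then incubate 16 hr at 37C/5% CO2, and fluorescence from LiveBLAzer B/G substrate is measured after 2 hours at room temperature.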
Chain of Estrogen receptor beta (Homo sapiens) (Q92731 whole entry, looked up): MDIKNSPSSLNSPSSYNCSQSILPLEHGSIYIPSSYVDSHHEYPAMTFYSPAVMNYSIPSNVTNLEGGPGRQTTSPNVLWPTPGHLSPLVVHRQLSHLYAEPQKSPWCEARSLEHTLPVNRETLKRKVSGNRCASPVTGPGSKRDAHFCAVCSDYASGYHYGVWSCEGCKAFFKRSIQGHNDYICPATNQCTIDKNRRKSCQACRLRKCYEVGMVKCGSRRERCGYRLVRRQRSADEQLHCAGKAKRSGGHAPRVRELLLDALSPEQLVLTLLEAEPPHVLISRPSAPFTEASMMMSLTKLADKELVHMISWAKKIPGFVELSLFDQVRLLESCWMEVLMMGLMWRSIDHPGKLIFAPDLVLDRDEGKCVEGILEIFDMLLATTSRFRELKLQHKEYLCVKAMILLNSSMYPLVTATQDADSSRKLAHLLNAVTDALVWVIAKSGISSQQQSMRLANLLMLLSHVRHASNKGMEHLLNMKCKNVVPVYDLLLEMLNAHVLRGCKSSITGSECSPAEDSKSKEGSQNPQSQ

The target is the same in assay [2]. Nature of the assay: qHTS assay to identify small molecule antagonists of the estrogen receptor beta (ER-beta) signaling pathway (AID 1259378; active means well fitted inhibition curve with a large enough effect in the signal ratio in the repeat runs, not every such curve was filed as active; the % refers to the signal ratio). In short, it runs like this:
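ER-beta-UAS-bla HEK293T cells in 2% charcoal-stripped FBS medium treated with compound plus 1nM final 17-beta-estradiol for 16 hr at 37C. Beta-lactamase reporter read by FRET substrate fluorescence after 2 hours at room temperature.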
On the technique in general: In qHTS, concentration-response curves come from the screen itself.

Assay [3] in a line: qHTS assay to identify small molecule agonists of the androgen receptor (AR) signaling pathway in the presence of an antagonist - cell viability counter screen (AID 1259379). Further: nearly all actives have a fitted effect of over 25% in size. Further: potency means the concentration at half of the fitted maximal effect. Put shortly:
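Counter screen for cell viability run in parallel with the AR agonist-mode luciferase assay. MDA-kb2 cells were co-treated with nilutamide (3.0uM final) and compounds, then incubated 16 hr at 37C, and CellTiter-Fluor fluorescence was measured.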

A short description of assay [4]: qHTS assay to identify small molecule agonists of the estrogen receptor beta (ER-beta) signaling pathway - cell viability counter screen (AID 1259380). Further: nearly all actives have a fitted effect of over 30% in size. In short, it runs like this:
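In this qHTS counter screen, HEK293T cells carrying an ER-beta/UAS beta-lactamase reporter, grown in 2% charcoal-stripped FBS, received compound for 16 hr; ATP-based CellTiter-Glo luminescence was then read after 30 min at room temperature.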

In assay [5] the target is Androgen receptor (Homo sapiens) (UniProt P10275). Nature of the assay: qHTS assay to identify small molecule agonists of the androgen receptor (AR) signaling pathway in the presence of an antagonist (AID 1259381; calls by dose curve; further: nearly all actives have a fitted effect of over 15% in size). In short, it runs like this:
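AR antagonist background: nilutamide 3.0uM final. Cell line: MDA-kb2, MMTV-driven luciferase, responsive to both AR and GR. Exposure 16hr, 37C, no CO2; ONE-Glo luminescence.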

Assay [6] can be described thus: qHTS assay to identify small molecule antagonists of the estrogen receptor beta (ER-beta) signaling pathway - cell viability counter screen (AID 1259382). Further: series mostly up to about 92 µM; nearly all actives have a fitted effect of over 55% in size. Put shortly: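 HEK293T ER-beta-UAS-bla, 2% charcoal-stripped FBS; compounds + 1nM E2 16 hr 37C; CellTiter-Glo luminescence, 30 min RT.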
A short description of assay [7]: qHTS assay to identify small molecule agonists or antagonists of the thyroid stimulating hormone receptor (TSHR) signaling pathway - wild type cell line counter screen (AID 1259384; calls by dose curve). Put shortly: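 Wild-type Hek293 cells, 800/well, 18 h at 37C, then compound with Ro20-1724 for 30 min RT. cAMP by HTRF (cAMP-d2/anti-cAMP cryptate), 1 h RT, fluorescence read. 15 concentrations, triplicates.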

Assay [8] addresses Thyrotropin receptor (Homo sapiens) (UniProt P16473). Nature of the assay: qHTS assay to identify small molecule antagonists of the thyroid stimulating hormone receptor (TSHR) signaling pathway (AID 1259385; calls by dose curve; further: nearly all actives have a fitted effect of over 20% in size). Put shortly: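 TSHR-HEK293 cells (800/well) plated 18 h, then compounds with Ro20-1724 and TSH at 1.5 ng/mL final, 30 min at room temperature. cAMP quantified by HTRF (cAMP-d2/anti-cAMP-cryptate, 1 h); 15 concentrations in triplicate.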

Assay [9] is described as follows: qHTS assay to identify small molecule agonists of the estrogen receptor alpha (ER-alpha) signaling pathway in the presence of an antagonist - cell viability counter screen (AID 1259386).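 Further: series mostly up to about 92 µM; cells exposed to compounds for 22 h at 37 °C before the viability read; nearly all actives have a fitted effect of over 30% in size.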 In short, it runs like this: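 Steps: 5-day stripped-FBS culture; seed and incubate 24hr; add ICI-182,780 (10.0nM final); pin 15-point compound titration; incubate 22hr at 37C; add CellTiter-Fluor at 21hr; read fluorescence.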

Assay [10] concerns the target Progesterone receptor (Homo sapiens) (UniProt P06401). Nature of the assay: qHTS assay to identify small molecule agonists of the progesterone receptor (PR) signaling pathway (AID 1346784; calls by dose curve; further: nearly all actives have a fitted effect of over 30% in size). Put shortly: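 Reporter assay, GripTite PR-UAS-bla HEK 293T cells: 16 hr exposure to DMSO-dissolved compounds at 37C, 5% CO2, in steroid-depleted (2% charcoal-stripped FBS) medium; beta-lactamase measured by FRET fluorescence.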

Assay [11] has the same target. Nature of the assay: qHTS assay to identify small molecule antagonists of the progesterone receptor (PR) signaling pathway (AID 1346795; active means well fitted inhibition curve with a large enough effect in the signal ratio in the repeat runs, not every such curve was filed as active; the % refers to the signal ratio). In short, it runs like this:
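Stimulus R5020 at 1 nM final; cells HEK293T PR-UAS-bla; medium with 2% charcoal-stripped FBS; compound exposure 16 hr at 37C, 5% CO2; detection by FRET beta-lactamase substrate, 2 hr, room temperature.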

The nature of assay [12]: qHTS assay to identify small molecule antagonists of the progesterone receptor (PR) signaling pathway - cell viability counter screen (AID 1346798). Further: series mostly up to about 92 µM; nearly all actives have a fitted effect of over 50% in size. Put shortly:
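In the same plates used for the beta-lactamase readout, cell viability of compound- and R5020-treated PR-UAS-bla HEK293T cells (16 hr, 37C) was assessed by CellTiter-Glo luminescence.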

The nature of assay [13]: qHTS assay to identify small molecule agonists of the progesterone receptor (PR) signaling pathway - cell viability counter screen (AID 1346799; calls by dose curve; further: nearly all actives have a fitted effect of over 45% in size; further: potency means the concentration at half of the fitted maximal effect). In short, it runs like this:
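Multiplexed viability read: CellTiter-Glo luminescence, 30 min RT, following LiveBLAzer FRET measurement on PR-UAS-bla HEK293T cells exposed to compounds 16 hr.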

Assay [14] is described as follows: qHTS assay to identify small molecule antagonists of the TGF-beta/Smad signaling pathway - cell viability counter screen (AID 1346824). Further: nearly all actives have a fitted effect of over 50% in size. Put shortly:
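SBE-bla HEK 293T cells, incubated overnight, then compound plus 0.25 ng/mL TGF-beta1 (stock added) for 5 hr at 37 C. Viability was read in the same wells by CellTiter-Glo luminescence after 30 min at room temperature.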

Assay [15] in a line: qHTS assay to identify small molecule agonists of the TGF-beta/Smad signaling pathway - cell viability counter screen (AID 1346829). Further: top concentration of the series differs between compounds; nearly all actives have a fitted effect of over 45% in size. In short, it runs like this: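 SBE-bla HEK 293T cells plated overnight, compound exposure 5 hr at 37 C. Viability read in the same wells by CellTiter-Glo luminescence after 30 min at room temperature, following the beta-lactamase read.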
The nature of assay [16]: qHTS assay to identify small molecule agonists of the TGF-beta/Smad signaling pathway (AID 1346859; active means well fitted activation curve with a large enough effect in the signal ratio in the repeat runs, not every such curve was filed as active; the % refers to the signal ratio; further: series mostly up to about 77 µM). In short, it runs like this: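 Screening used HEK 293T SBE-bla cells at 4,000/well. Test agents: 5 hr, 37 C. Detection: FRET substrate, 2 hr RT, then excitation 405 nm with emissions at 460 and 530 nm.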
For assay [17], the target named is Thyrotropin-releasing hormone receptor (Homo sapiens) (UniProt P34981). Nature of the assay: qHTS assay to identify small molecule antagonists of the thyrotropin-releasing hormone receptor (TRHR) signaling pathway (AID 1346877; active means well fitted inhibition curve with a large enough effect in the repeat runs, not every such curve was filed as active; further: series mostly up to about 51 µM). In short, it runs like this:
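Human TRHR in HEK293 cells; inhibition of the intracellular calcium rise triggered by 1 nM TRH was followed by fluorescence over 3 min. Compounds were run at 15 concentrations, three replicates each.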

Assay [18] has the same target. The experiment in a line: qHTS assay to identify small molecule agonists of the thyrotropin-releasing hormone receptor (TRHR) signaling pathway (AID 1346891; calls by dose curve; further: series mostly up to about 58 µM). In short, it runs like this: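 Readout was intracellular calcium fluorescence in TRHR-Hek293 cells. Cells were incubated 18 h, dye-loaded 2 h at 37 °C, and treated with compound in agonist mode.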
A short description of assay [19]: Human pregnane X receptor (PXR) small molecule agonists, qHTS cell viability counter screen (AID 1346977). Further: nearly all actives have a fitted effect of over 50% in size. In short, it runs like this:
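In each well, the PXR reporter HepG2 line was checked for viability: CellTiter-Fluor reagent added 23hr post-dosing, fluorescence read after 1hr incubation at 37C.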

Assay [20] has as its target Estrogen receptor (Homo sapiens) (UniProt P03372). Nature of the assay: qHTS assay to identify small molecule agonists of the estrogen receptor alpha (ER-alpha) signaling pathway in the presence of an antagonist (AID 1259383; calls by dose curve; further: top concentration of the series differs between compounds; nearly all actives have a fitted effect of over 15% in size). In short, it runs like this:
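ER-alpha agonism measured under antagonist challenge: 10.0nM ICI-182,780 (final) plus compound, 15 concentrations, 22hr, VM7Luc4E2 ERE-luciferase cells. Read by luminescence.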

Chain of Estrogen receptor (Homo sapiens) (P03372 whole entry, looked up): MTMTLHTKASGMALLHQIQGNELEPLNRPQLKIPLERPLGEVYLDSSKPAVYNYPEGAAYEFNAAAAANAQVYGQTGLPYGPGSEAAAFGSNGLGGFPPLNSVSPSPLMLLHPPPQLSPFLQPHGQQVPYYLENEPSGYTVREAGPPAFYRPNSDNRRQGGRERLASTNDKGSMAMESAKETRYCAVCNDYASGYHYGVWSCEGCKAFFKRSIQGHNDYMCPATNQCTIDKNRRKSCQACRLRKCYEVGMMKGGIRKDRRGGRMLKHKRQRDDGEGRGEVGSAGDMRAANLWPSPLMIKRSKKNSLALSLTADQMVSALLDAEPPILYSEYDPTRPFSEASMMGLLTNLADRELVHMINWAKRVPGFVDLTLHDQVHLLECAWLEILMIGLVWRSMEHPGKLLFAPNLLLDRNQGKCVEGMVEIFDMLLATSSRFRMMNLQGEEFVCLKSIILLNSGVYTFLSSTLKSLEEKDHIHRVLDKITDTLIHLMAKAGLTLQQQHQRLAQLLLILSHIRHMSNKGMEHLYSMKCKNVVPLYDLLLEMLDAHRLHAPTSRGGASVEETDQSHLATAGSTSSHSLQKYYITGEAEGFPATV
Chain of Progesterone receptor (Homo sapiens) (P06401 whole entry, looked up): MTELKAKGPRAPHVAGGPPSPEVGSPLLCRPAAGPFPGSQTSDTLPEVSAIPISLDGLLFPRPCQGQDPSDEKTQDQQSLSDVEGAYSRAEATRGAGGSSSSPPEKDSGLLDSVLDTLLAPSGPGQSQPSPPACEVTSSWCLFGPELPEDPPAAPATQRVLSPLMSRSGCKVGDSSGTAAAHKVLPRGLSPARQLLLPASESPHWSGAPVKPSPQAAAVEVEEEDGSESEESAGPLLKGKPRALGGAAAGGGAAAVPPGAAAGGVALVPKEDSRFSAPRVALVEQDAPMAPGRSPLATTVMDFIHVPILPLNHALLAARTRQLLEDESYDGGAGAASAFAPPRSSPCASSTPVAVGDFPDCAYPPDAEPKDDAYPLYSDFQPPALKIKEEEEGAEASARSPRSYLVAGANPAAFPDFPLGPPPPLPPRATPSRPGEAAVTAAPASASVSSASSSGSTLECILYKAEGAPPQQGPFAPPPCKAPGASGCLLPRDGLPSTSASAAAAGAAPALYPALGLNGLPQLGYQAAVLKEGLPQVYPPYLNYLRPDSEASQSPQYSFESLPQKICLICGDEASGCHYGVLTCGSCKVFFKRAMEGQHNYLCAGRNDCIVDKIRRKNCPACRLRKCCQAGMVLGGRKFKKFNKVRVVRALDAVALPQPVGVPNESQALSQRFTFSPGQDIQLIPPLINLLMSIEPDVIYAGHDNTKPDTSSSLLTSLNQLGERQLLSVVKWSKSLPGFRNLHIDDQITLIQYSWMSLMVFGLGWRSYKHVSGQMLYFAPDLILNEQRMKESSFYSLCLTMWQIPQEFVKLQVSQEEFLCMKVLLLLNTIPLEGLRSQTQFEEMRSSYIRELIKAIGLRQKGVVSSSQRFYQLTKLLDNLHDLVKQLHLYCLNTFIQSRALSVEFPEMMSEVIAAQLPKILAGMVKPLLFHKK
Chain of Thyrotropin-releasing hormone receptor (Homo sapiens) (P34981 whole entry, looked up): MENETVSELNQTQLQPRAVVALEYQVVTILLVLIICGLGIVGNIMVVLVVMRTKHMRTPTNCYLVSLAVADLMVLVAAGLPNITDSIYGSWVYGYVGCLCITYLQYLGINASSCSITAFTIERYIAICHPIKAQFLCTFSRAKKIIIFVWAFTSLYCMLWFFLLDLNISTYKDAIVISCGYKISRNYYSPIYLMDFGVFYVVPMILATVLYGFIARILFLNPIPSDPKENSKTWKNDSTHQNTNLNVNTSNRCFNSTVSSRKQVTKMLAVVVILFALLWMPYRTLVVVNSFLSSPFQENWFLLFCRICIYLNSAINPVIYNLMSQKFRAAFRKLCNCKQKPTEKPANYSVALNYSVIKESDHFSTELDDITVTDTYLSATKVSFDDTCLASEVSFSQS
Chain of Thyrotropin receptor (Homo sapiens) (P16473 whole entry, looked up): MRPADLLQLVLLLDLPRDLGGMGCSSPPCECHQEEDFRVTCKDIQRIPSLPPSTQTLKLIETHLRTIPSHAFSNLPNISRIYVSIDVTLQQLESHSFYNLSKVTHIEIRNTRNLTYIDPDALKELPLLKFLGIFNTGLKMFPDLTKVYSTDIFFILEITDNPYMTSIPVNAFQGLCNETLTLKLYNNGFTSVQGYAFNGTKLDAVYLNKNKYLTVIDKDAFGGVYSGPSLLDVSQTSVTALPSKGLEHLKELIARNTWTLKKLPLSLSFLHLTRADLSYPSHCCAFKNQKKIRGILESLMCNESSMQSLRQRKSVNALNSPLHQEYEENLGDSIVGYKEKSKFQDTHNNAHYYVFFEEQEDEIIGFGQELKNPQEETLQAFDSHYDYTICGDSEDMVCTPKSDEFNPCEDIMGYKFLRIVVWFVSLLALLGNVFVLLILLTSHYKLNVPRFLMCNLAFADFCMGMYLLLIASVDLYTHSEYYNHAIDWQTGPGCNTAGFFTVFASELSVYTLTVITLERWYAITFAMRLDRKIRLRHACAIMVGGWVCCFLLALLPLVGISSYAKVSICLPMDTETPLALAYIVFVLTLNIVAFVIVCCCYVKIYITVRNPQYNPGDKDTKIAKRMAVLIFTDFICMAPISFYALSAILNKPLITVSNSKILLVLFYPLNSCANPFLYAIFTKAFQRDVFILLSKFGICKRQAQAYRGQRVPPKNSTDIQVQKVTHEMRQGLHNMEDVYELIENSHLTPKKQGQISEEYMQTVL
Chain of Androgen receptor (Homo sapiens) (P10275 whole entry, looked up): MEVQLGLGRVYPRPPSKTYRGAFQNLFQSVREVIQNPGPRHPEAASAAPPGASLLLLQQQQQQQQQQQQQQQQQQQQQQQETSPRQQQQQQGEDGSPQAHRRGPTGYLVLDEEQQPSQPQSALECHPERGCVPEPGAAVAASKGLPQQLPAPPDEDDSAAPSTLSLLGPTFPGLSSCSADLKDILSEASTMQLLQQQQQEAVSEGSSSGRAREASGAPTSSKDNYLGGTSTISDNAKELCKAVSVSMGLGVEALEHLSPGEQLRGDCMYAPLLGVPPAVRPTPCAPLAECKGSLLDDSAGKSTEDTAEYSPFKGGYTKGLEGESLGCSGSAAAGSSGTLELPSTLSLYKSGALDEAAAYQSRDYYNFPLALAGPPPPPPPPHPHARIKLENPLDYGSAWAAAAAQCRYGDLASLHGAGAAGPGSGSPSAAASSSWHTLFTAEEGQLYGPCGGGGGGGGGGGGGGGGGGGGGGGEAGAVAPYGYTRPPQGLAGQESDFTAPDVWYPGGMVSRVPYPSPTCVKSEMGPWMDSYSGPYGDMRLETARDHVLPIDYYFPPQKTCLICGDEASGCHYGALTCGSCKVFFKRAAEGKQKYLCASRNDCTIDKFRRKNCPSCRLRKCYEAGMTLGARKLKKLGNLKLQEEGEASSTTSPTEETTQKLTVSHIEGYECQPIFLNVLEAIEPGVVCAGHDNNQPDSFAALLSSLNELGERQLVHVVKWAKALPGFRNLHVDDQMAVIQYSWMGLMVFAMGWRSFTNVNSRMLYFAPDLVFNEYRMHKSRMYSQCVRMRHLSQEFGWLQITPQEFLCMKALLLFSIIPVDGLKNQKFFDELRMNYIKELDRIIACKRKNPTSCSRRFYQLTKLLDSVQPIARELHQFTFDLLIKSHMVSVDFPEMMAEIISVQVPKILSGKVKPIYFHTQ

Consider `O=C(c1ccccc1)c1ccccc1O`, for which the Potency entry in [1], in assay [2], in assay [3], in assay [4], in assay [6] and in assay [8] was “inactive” each time. Further, the Potency result in [9], in assay [10], in assay [11], in [12], in assay [13] and in assay [14] was “inactive” each time. The Potency result in assay [15], in assay [17], in assay [18] and in assay [19] was “inactive” throughout. Moreover, the result in [5], in assay [7] and in assay [16] was inactive.
Regarding `Nc1ccc(S(=O)(=O)Nc2cnc3ccccc3n2)cc1`, the Potency result in assay [1], in [2], in [3], in assay [4], in assay [6] and in assay [8] was “inactive” each time. For the same compound, the Potency entry in assay [9], in [10], in [11], in [12], in assay [13] and in assay [14] was “inactive” throughout. The Potency entry in assay [15] and in [19] was “inactive” each time. Moreover, the call in [7] and in [16] was inactive.
`Clc1nc(Cl)c(Cl)c(Cl)c1Cl`: the Potency entry in assay [1], in [2], in assay [4], in assay [6], in assay [8] and in [9] was “inactive” each time. Further, the Potency entry in [10], in [11], in [12], in assay [13], in assay [14] and in assay [15] was “inactive” each time. For the same compound, in assay [19], the Potency entry is “inactive”. The Potency in assay [3] was 61.4 µM (active). For the same compound, the outcome in assay [7] and in [16] was inactive.
As to `Cc1[nH]c(=O)c(C#N)cc1-c1ccncc1`, the Potency entry in [1], in assay [2], in assay [3], in assay [4], in assay [6] and in assay [20] was “inactive” in each case. In addition, the Potency result in assay [8], in assay [9], in assay [12], in [14], in assay [15] and in assay [17] was “inactive” each time. Besides, the Potency entry in assay [18] and in [19] was “inactive” in each case. Moreover, the compound was classed as inactive in assay [7] and in [16]. Also, the Potency in assay [13] was 2.73 µM (active) and inactive.
With `Nc1ncnc2nc[nH]c12`, the Potency result in assay [1], in assay [2], in [3], in assay [4], in assay [6] and in assay [20] was “inactive” each time. Further, the Potency entry in assay [8], in assay [9], in assay [10], in assay [11], in [12] and in assay [14] was “inactive” throughout. The Potency entry in assay [15] and in [19] was “inactive” throughout. The call in [7] and in assay [16] was inactive.
For `CCCCOCCOCCOCCO`, the Potency entry in [1], in assay [2], in assay [3], in assay [4], in assay [6] and in [8] was “inactive” each time. Further, the Potency result in [9], in [10], in assay [11], in [12], in assay [13] and in assay [14] was “inactive” each time. The Potency result in assay [15], in assay [17], in assay [18] and in assay [19] was “inactive” in each case. The compound was called inactive in assay [7] and in [16].
On to `c1ccncc1`, for which the Potency entry in assay [1], in [2], in assay [3], in [4], in [6] and in assay [20] was “inactive” each time. Also, the Potency result in [9], in assay [10], in assay [11], in assay [12], in assay [13] and in [14] was “inactive” in each case. Besides, the Potency entry in assay [15], in assay [17], in [18] and in [19] was “inactive” each time. Also, the result in assay [7] and in assay [16] was inactive.
